# Measured values: PubChem BioAssay (NCATS)
# Inconclusive results are not listed. A number with no mark means an inactive call. The call rests on the fitted dose curve.
# Assay: Cell Viability - SK-N-SH (AID 435);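 further: compound exposure lasted 40 h at 37 °C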
# Settings: SK-N-SH neuroblastoma cell viability qHTS
# Source text: NIH Chemical Genomics Center [NCGC]
# NIH Molecular Libraries Screening Centers Network [MLSCN]
# National Institutes of Environmental Health Sciences [NIEHS]
# National Toxicology Program [NTP]
# We have developed a 1536-well cell-based assay for quantitative high throughput screening (qHTS) against a number of cell lines to determine in vitro cytotoxicity of small molecules. This particular assay uses the SK-N-SH cell line which is derived from human neuroblastoma.
# NCGC Assay Protocol Summary:
# The CellTiter-Glo luminescent cell viability assay (Promega) is a homogeneous method to measure the number of viable cells in culture. The end point readout of this assay is based on quantitation of intracellular ATP, an indicator of metabolic activity, using the luciferase reaction. Luciferase catalyzes the oxidation of beetle Luciferin to oxyluciferin and light in the presence of ATP. The luminescent signal is proportional to amount of ATP present.
# Using the CellTiter-Glo luminescent cell viability assay, the amount of cellular ATP was measured in the SK-N-SH cell line with complete culture medium following compound treatment for 40 hours. The assay was performed in opaque white Kalypsys 1536-well plates. In the screen, tamoxifen and doxorubicin were used as positive controls. Library compounds were measured for their ability to cause acute toxicity in the cell line, as reflected by a decrease in intracellular ATP levels, in a concentration-dependent manner. Data were normalized to the controls for basal activity (DMSO only) and 100% inhibition (100 uM tamoxifen). AC50 values were determined from concentration-response data modeled with the standard Hill equation.
# qHTS protocol fo CellTiter Glo SK-N-SH cellular assay
# [Step] [Parameter] [Value] [Description]
# 1. Reagent; 5 uL; 1500 SK-N-SH cells/well
# 2. Time; 5 hr; 37 °C incubation
# 4. Controls; 23 nL; Tamoxifen 0.34 uM to 100 uM & Doxorubicin 0.02 nM to 100 uM
# 5. Time; 40 hr; 37 °C incubation
# 6. Reagent; 5 uL; CellTiter Glo reagent
# 7. Time; 20 min; Room Temperature
# 8. Detection; Luminescence; Viewlux plate reader
# Keywords: cell viability, cytotoxicity, SK-N-SH cell line, luminescence, NTPHTS, NTPHTS_NCGC, NIEHS, EPA, DSSTox, MLSMR, MLSCN, NIH Roadmap, qHTS, NCGC
# Potency means the concentration at half of the fitted maximal effect.
row,Structure (SMILES),Potency [µM]
1,ClC/C=C/CCl,> 92
2,Cc1ccco1,> 92
3,CN(C)CCCNCCCN,> 92
4,OC/C(Br)=C(\Br)CO,> 92
5,N#CCc1ccccc1[N+](=O)[O-],> 92
6,CC(=O)OCc1ccco1,> 92
7,Cc1ccccc1Br,> 92
8,N#CC1(O)CCCCC1,> 92
9,Cc1cc(C)cc(O)c1,> 92
10,O=C(O)c1ccc(C(=O)O)cc1,> 92
11,CC(C)Nc1ccccc1,> 92
12,CC(O)CC(C)O (stereo not given),> 92
13,CCCCCCCCC/C=C/CC1CC(=O)OC1=O (stereo not given),> 92
14,CC1CCCO1 (stereo not given),> 92
15,CCOCCO,> 92
16,O=C1CCCCC1,> 92
17,O=CNc1ccccc1,> 92
18,CCOc1cc(OCC)c(C(C)=O)cc1OCC,> 92
19,NS(=O)(=O)O,> 92
20,Nc1nc2ccccc2[nH]1,> 92

row,Structure (SMILES),Potency [µM]
1,O=Cc1ccccc1Cl,> 92
2,Cc1ccc(C#N)cc1,> 92
3,Cc1ccc([N+](=O)[O-])c(N)c1,> 92
4,CCNc1ccccc1,> 92
5,CC(=O)OCCC(C)C,> 92
6,CCC(C)(C)C(=O)O,> 92
7,c1ccc(Oc2ccccc2)cc1,> 92
8,CCCCN(CCO)CCCC,> 92
9,Cc1cc(C)c(N)cc1C,> 92
10,CC(C)CCOC(=O)/C=C/c1ccccc1,> 92
11,CC(=O)C1(C)CC2=C(CCCC2(C)C)CC1C (stereo not given),> 92
12,c1ccsc1,> 92
13,O=C1CCC(=O)O1,> 92
14,Cc1ccc(S(=O)(=O)NC2CCCCC2)cc1,> 92
15,O=c1[nH][nH]c(=O)c2cc([N+](=O)[O-])ccc12,> 92
16,C(=C/c1ccccc1)/c1ccccc1,> 92
17,COc1ccc(N)c(C)c1,> 92
18,O=C(O)CN(CC(=O)O)CC(=O)O,> 92
19,NC(=O)c1ccccc1[N+](=O)[O-],> 92
20,CC(C)C(C)C,> 92
